Data on 48 compounds can be found in PubChem BioAssay AID1347076 (National Center for Advancing Translational Sciences (NCATS), 2019).

Out of some 400,000 compounds screened, about 13,000 (3.2%) were called active. Roughly 18% stayed inconclusive and do not appear here. What follows is part of a selection rich in actives, with near analogues and random picks from the rest. A number with no mark means an inactive call. Calls come from the whole dose curve; as a rule, active = well fitted cell-killing curve with a large enough effect; inconclusive = small, poorly fitted or top-dose-only effect, or effect the other way; inactive = flat fitted curve, though single readings scatter.
% is set by controls: 0 for no effect and ±100 for the full control effect; potency is the fitted concentration of half-maximal effect.

A short description of the test: qHTS assay for MDR1-selective chemotherapeutics: Primary screen using the drug-selected MDR subline cells KB-V1. Note: nearly all actives have a fitted effect of over 60% in size. As to conditions: KB-V1 MDR cells viability, CellTiter-Glo, 72 h; series mostly up to 46.1 µM; activity change, negative = cytotoxicity: at the top concentration. The method in brief: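 Following 72 h at 37 degrees C with compound, KB-V1 cell viability was read by CellTiter-Glo luminescence, medium being phenol-red-free DMEM plus 10% FBS; concentration-response parameters came from normalized, curve-fitted qHTS data.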
Regarding `COc1ccccc1CCNC(=O)C(=O)NCCC1CCCCN1S(=O)(=O)c1cccs1` (stereo not drawn), the “activity change, negative = cytotoxicity” value is -9.95%. On the same count and under the same terms, then `COC(=O)c1ccccc1NS(=O)(=O)c1ccc2c(c1)CCCN2C(C)=O`, with 6.42%. Take `Cn1c(=N)n(CC(O)c2cccs2)c2ccccc21` (stereo not drawn): the “activity change, negative = cytotoxicity” value is 4.57%.

As for `Cc1ccc(CC2CC(=O)N(c3nc(C)cc(C)n3)C2=O)cc1` (stereo not drawn), the “activity change, negative = cytotoxicity” value was -11.3%. On to `CN1OC[C@@H]2CN[C@H](c3ccc(-c4ccccc4)cc3)C[C@@H]21`, for which the “activity change, negative = cytotoxicity” value is -3.02%. As for `CCOC(=O)[C@]12CCC=C1N(Cc1ccccc1)C(=O)[C@H](CC(=O)N1CCCC1)C2`, the “activity change, negative = cytotoxicity” value was -9.13%. In the case of `CSc1ccc(CN2CCC2(C)C(=O)NCc2ccccc2Br)cc1` (stereo not drawn), the “activity change, negative = cytotoxicity” value was -11.6%. Turning to `COc1ccc(CN2C(=O)C(CC(=O)NCCN3CCOCC3)CC(C(=O)N(C(C)C)C(C)C)=C2C)cc1` (stereo not drawn), the “activity change, negative = cytotoxicity” value was -19.7%. The same measure, in the same setting: the same measure for `CCOc1ccc(C(=O)Nc2ccc3nc4c(c(Nc5ccccc5OC)c3c2)CCCC4)cc1`: 0%; for `Nc1cccc(CCc2nc3ccccc3[nH]2)c1`: -4.21%; for `Cc1c(NC(=O)c2cc(=O)c3ccccc3o2)c(=O)n(-c2ccccc2)n1C`: 0%. With `COc1ccc2oc(-c3ccc(C)c(NC(=O)c4sc5ccccc5c4Cl)c3)nc2c1`, the “activity change, negative = cytotoxicity” value was 11.6%. On the same count and under the same terms, the same measure for `CC(=O)c1ccc(Nc2nc(C(N)c3ccccc3)cs2)cc1` (stereo not drawn): -0.67%.

Take `CCC(=O)N1CCc2cc(S(=O)(=O)NC(CC(C)C)C(=O)NCCc3cccc(C)c3)ccc21` (stereo not drawn): the “activity change, negative = cytotoxicity” value was 4.3%. Consider `CCCCCCCCN1C(=O)[C@H](CC(=O)NCC23CC4CC(CC(C4)C2)C3)C[C@@]2(C(=O)OC)CCCCC=C12`, for which the “activity change, negative = cytotoxicity” value is -1.91%.

In the case of `COc1cc2c(cc1OC)C(C(=O)NCc1ccco1)C1c3ccccc3CCN1C2=O` (stereo not drawn), the Potency was 14.6 µM (active).

With `COc1ccc(C(=O)OCC(=O)c2ccc(C)c(S(=O)(=O)N3CCOCC3)c2)cc1OC`, the “activity change, negative = cytotoxicity” value is -25.9%. On the same count and under the same terms, the same measure for `CN(C)C(=O)c1cccc(-c2cnc3sc(NCc4ccc5c(c4)OCO5)nn23)c1`: -22.9%. Take `O=C(C(=O)N1CCC(c2ccccc2)CC1)c1ccccc1`: the “activity change, negative = cytotoxicity” value is -16.7%. With `C/C=C/c1ccc(OCC(=O)OCC(=O)Nc2c(C)nn(-c3ccccc3)c2C)c(OC)c1`, the “activity change, negative = cytotoxicity” value is 4.6%. In the case of `COc1cc(/C=N/NC(=O)Nc2ccccc2)ccc1OCCOc1ccccc1C`, the Potency was 2.31 µM (active). For the compound `CC1CCN(Cc2nc(-c3ccc(Cl)cc3)no2)CC1`, the “activity change, negative = cytotoxicity” value is 0.287%. `COc1ccccc1N1CCN(c2ncnc3onc(-c4cccc(Cl)c4)c23)CC1`: the “activity change, negative = cytotoxicity” value is 5.03%.

Regarding `OCCNc1ncnc2oc(-c3ccco3)c(-c3ccco3)c12`, the “activity change, negative = cytotoxicity” value was -18.6%.

As to `CC(=O)c1ccc(NC(=O)c2cc(-c3cccs3)on2)cc1`, the “activity change, negative = cytotoxicity” value is -21.1%. `COc1ccc2c(c1)C=C(C(=O)NCc1cc(Br)ccc1OC)CO2`: the “activity change, negative = cytotoxicity” value was 7.07%. In the case of `C=CCOC(=O)c1ccccc1C(=O)OCC=C`, the “activity change, negative = cytotoxicity” value was 28.4%. As for `C=CCOC(=O)C1=C(C)NC(C)=C(C(=O)OCC=C)C1c1cccs1`, the Potency is 16.4 µM (active). For `COc1cccc(OC)c1C(=O)Nc1sc2c(c1C(N)=O)CCCC2`, the “activity change, negative = cytotoxicity” value was -18.8%. On to `O=C(Cn1nc(C(F)(F)F)c2c1CCCC2)Nc1ccc(Cl)cc1`, for which the “activity change, negative = cytotoxicity” value is 9.58%. On to `COc1ccccc1CNC(=O)c1ccccc1NC(=O)c1nsc2ccccc12`, for which the “activity change, negative = cytotoxicity” value was -0.717%.

On to `CCOC(=O)N1CCN(S(=O)(=O)c2cc(Br)cc3c2N(C(=O)C2CC2)CC3)CC1`, for which the “activity change, negative = cytotoxicity” value is -6.54%. Regarding `O=[N+]([O-])c1ccc(NS(=O)(=O)c2ccccc2)c(Cl)c1`, the Potency was 23.1 µM (active).

For `COc1ccc(S(=O)(=O)N2CCN(CC(=O)N3c4ccccc4CC3C)CC2)cc1OC` (stereo not drawn), the “activity change, negative = cytotoxicity” value is -22.6%. On the same count and under the same terms, the same measure for `COC(=O)c1ccc2c(c1)S(=O)(=O)NC2C` (stereo not drawn): 35.1%; for `CCc1ccccc1OCC(=O)Nc1nnc(C2CC2)s1`: -5.12%; for `CCOc1ccc2[nH]c(=O)c(CN(Cc3nnnn3Cc3ccccc3)CC3CCCO3)cc2c1` (stereo not drawn): -14.2%. Still for that read-out and setting: the same measure for `O=C(COC(=O)c1ccccc1)Nc1cccc(S(=O)(=O)N2CCOCC2)c1`: -1.3%. On to `O=C(Nc1cccn(Cc2ccccc2Cl)c1=O)NC1CCCCC1`, for which the “activity change, negative = cytotoxicity” value was -3.85%. As for `COc1ccc(NC(=O)CSc2nc(NS(=O)(=O)c3ccc(C)cc3)cc(=O)[nH]2)cc1`, the Potency was 3.66 µM (active).

For `CC1(C(=O)NS(=O)(=O)c2cccc(OC(F)F)c2)CCN1C(=O)C1CC1` (stereo not drawn), the “activity change, negative = cytotoxicity” value was -4.92%. With `Cc1c(Cl)cccc1NC(=O)C1CCCN(C(=O)c2cnn(-c3ccccc3)c2-n2cccc2)C1` (stereo not drawn), the “activity change, negative = cytotoxicity” value was 14.6%. On to `O=C(Nc1cccc(Cl)c1)c1csnn1`, for which the “activity change, negative = cytotoxicity” value is 12%. Regarding `CC(NC(=O)c1cccc2ccccc12)c1ccc2c(c1)CCCC2` (stereo not drawn), the Potency was 20.6 µM (active). As to `Cc1ccccc1-n1nnnc1SCCCC(=O)c1ccc(F)cc1`, the Potency is 6.51 µM (active). In the case of `Cc1ccc(Nc2c(-c3ccc(C)cc3)nc3cnccn23)cc1`, the “activity change, negative = cytotoxicity” value was 9.35%.

Turning to `COc1ccc(NC(=O)N2CCCC(c3nc(-c4ccc(F)cc4)no3)C2)cc1` (stereo not drawn), the “activity change, negative = cytotoxicity” value was -24.7%. In the case of `COc1ccc(CCNC(=O)/C(C#N)=C2\N=C(NC(=O)c3cccs3)c3ccccc32)cc1`, the Potency is 10.3 µM (active).
